Screens as filed in PubChem.
TbPYK inhibitor: qHTS of Trypanosoma Brucei Inhibitors; pyruvate kinase (Trypanosoma brucei), Q57TT1; TbPYK enzyme, Kinase-Glo Plus ATP luminescence, 45 min; Potency, µM (series often up to 76.8 µM), for inactives: at the highest dose activity, negative = inhibition, actives largely listed as inhibitors; actives 0.12% (n = 410,000); AID 624173, 2012; also: nearly all actives have a fitted effect of over 50% in size
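Luminescent Kinase-Glo Plus end-point after 45 min room-temperature reaction of T. brucei pyruvate kinase started with 130 uM ADP (final). Buffer TEA 50 mM pH 7.2 with KCl, MgCl2, BSA, Tween-20; titration-based qHTS with fitted concentration-effect curves.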
Sm TGR block: qHTS Assay for the Inhibitors of Schistosoma Mansoni Peroxiredoxins; Schistosoma mansoni thioredoxin glutathione reductase (TGR), Q962Y6; purified TGR, DTNB reduction, TNB absorbance 405 nm; Potency, µM (doses to about 114 µM), for inactives: at the highest dose activity change, negative = inhibition, actives largely listed as inhibitors; actives 3% (n = 360,000); also: nearly all actives have a fitted effect of over 60% in size
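TGR 20 nM + NADPH 100 uM (dispensed conc.), cpd preinc 15 min RT; start with NADPH (500 uM addition) then DTNB (15 mM addition). Kinetic TNB absorbance, 405 nm filter. Four-parameter Hill fit across titration.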
RE007 growth inh: qHTS Assay for Inhibitors of the HIV-1 protein Vpr; actives 0.21% (n = 360,000); Potency, µM (series often up to 92.2 µM), inactives show at the highest dose activity change, negative = less growth, actives largely listed as inhibitors; S. pombe RE007 Vpr strain, BacTiter-Glo ATP luminescence, 24 h; active = well fitted falling curve with a large enough effect; inconclusive = small, poorly fitted or top-dose-only effect; inactive = no such curve, though single readings can be large or run the other way; also: nearly all actives have a fitted effect of over 50% in size
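Fission yeast RE007 carrying one integrated HIV-1 vpr copy, seeded at OD 0.01 in PMG+AL medium with 23 nL pinned compound. Grown 24 h at 30 degrees; viability read by BacTiter-Glo luminescence after 5 min.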
LmPK inhibitor: qHTS Assay for Inhibitors of Leishmania Mexicana Pyruvate Kinase (LmPK). purified LmPK, Kinase-Glo ATP luminescence, 1 h. actives 0.37% (n = 290,000). Q27686. Potency, µM (series often up to 57.5 µM), for the others: at the highest dose activity change, negative = inhibition, hits mostly inhibitors. AID 1721, 2009
Target sequence (Q27686 whole entry, looked up): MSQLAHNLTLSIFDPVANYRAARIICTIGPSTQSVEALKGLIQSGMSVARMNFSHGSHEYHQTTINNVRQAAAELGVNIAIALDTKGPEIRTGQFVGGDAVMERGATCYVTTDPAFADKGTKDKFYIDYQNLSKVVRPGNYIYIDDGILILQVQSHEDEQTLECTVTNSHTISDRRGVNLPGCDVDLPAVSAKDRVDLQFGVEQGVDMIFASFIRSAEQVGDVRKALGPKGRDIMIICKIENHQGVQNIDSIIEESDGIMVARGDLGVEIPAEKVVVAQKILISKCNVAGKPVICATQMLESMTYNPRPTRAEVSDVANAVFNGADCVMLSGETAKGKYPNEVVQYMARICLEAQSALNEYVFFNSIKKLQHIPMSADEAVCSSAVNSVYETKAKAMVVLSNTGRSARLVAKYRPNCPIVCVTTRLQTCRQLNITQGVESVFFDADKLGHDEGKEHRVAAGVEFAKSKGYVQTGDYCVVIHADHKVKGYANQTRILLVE
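In 50 mM imidazole pH 7.2 with 7 mM MgCl2, LmPK (0.1 nM) turned over PEP (0.5 mM) and ADP (0.1 mM) for 1 h at room temperature. Luciferase read-out of ATP.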
Starred values were filed as active, the others as inactive; u = inconclusive; x = no result given; [ ] = another dose, or the depositor's remark. In the library only some 3% were active in any assay of this set; here they are far more common. Unless noted, calls follow the shape of the dose curve; as a rule, active = well fitted curve in the direction sought with a large enough effect; inconclusive = small, poorly fitted or top-dose-only effect, or another doubt; inactive = no such curve, though single readings can be large; an effect the other way counts as inactive or inconclusive. % is scaled to controls: 0 for no effect and ±100 for the full control effect; potency is read from the fitted curve at half-maximal effect.

SMILES	TbPYK inhibitor	Sm TGR block	RE007 growth inh	LmPK inhibitor
O=C(CC1C(=O)NCCN1Cc1cccc(F)c1)NC1CCC1 (stereo not given)	-1%	u	-15%	0%
CS(=O)(=O)c1ncc(Cl)c(C(=O)N(Cc2ccc(Cl)cc2)Cc2ccco2)n1	-10%	1.8µM*	x	x
CC(=O)n1cc([C@@H]2C=C(C(=O)NCc3ccccc3)O[C@H](OCc3ccc(CO)cc3)C2)c2ccccc21	-19%	50µM*	7%	4%
O=C1c2ccccc2NC(c2ccc(Br)s2)N1O (stereo not given)	-13%	x	u	x
Clc1ccc(-c2nc3nc4ccccc4nc3n2Cc2ccco2)cc1	5%	20µM*	26%	13%
COc1ccc(NC(=O)N2CCCC3(CCN(C(=O)c4cccc(F)c4)CC3)C2)cc1	0%	x	x	x
COc1ccc2c3c1OC1C(O)C=CC4[C@@H](C2)NCC[C@]314 (stereo not given in full)	-4%[157 µM]	x	x	x
CCN1CCOC(=O)C1CC(=O)Nc1cccc(OC)c1 (stereo not given)	-3%	18µM*	x	x
COc1ccc(N2CCN(C(=O)/C=C/c3ccco3)CC2)cc1	-8%	18µM*	-4%	-6%
CN(C)c1cc(NC(=O)CNC(C)(C)C)c(O)c2c1C[C@@H]1C[C@H]3[C@H](N(C)C)C(=O)C(C(N)=O)=C(O)[C@@]3(O)C(=O)C1=C2O	-4%	x	x	x
CC(C)(C)OC(=O)N1CC=C2C(C#N)=C(N)C(C#N)(C#N)[C@H](c3cccnc3)[C@H]2C1	3%	35µM*	14%	3%
COc1ccccc1/C=N/Nc1nccnc1Cl	-5%	-13%	-21%	16µM*
Cc1ccc(S(=O)(=O)N(CC(=O)NCc2ccco2)Cc2ccc(F)cc2)cc1	-4%	40µM*	27%	9%
CCOc1ccccc1N(CC)C(=O)c1noc2c1COc1ccc(C)cc1-2	-5%	5%	x	x
Cc1nn(-c2nc3ccccc3[nH]2)c(=O)c2ccccc12	u	3%	6.3µM*	7.1µM*
Cc1cc(C)c2oc(C(=O)Nc3sc4c(c3C(=O)NCc3ccco3)CCC4)cc(=O)c2c1	1%	11%	x	x
CCN(C(=O)CSc1nc2ccccc2n1CC(=O)Nc1cccc(C#N)c1)c1ccccc1	1%	1%	x	x
O=C(c1ccc(Br)o1)N1N=C(c2ccc(Cl)cc2)CC1c1ccco1 (stereo not given)	-2%	45µM*	-1%	-4%
COc1cccc2c1C(=O)C=C(C)C2=O	-10%	u	u	-2%
O=C(NCCc1ccccn1)c1cccc(S(=O)(=O)N2CCc3ccccc32)c1	0%	40µM*	1%	1%
O=C(O)c1ccccc1Nc1cc(Cl)c2nonc2c1[N+](=O)[O-]	13%	0.45µM*	0%	-1%
COc1ccc(CNC(=O)CC(c2ccc(OC)c(OC)c2)N2Cc3ccccc3C2=O)cc1 (stereo not given)	4%	-12%	x	x
CCOC(=O)c1[nH]c2c(c1Cc1ccccc1)C(=O)CC(c1ccc(Cl)cc1)C2 (stereo not given)	-6%	3%	x	x
OC[C@H]1O[C@H](OC/C=C/c2ccccc2)[C@H](O)[C@@H](O)[C@@H]1O	-10%	x	x	x
OC[C@@H]1CN(CCNc2ccccc2)C[C@H](n2cnc3c(NCc4ccncc4)ncnc32)O1	3%	x	-2%	x
SMILES	TbPYK inhibitor	Sm TGR block	RE007 growth inh	LmPK inhibitor
C=CCOC(=O)C1=C(C)NC(=O)NC1c1ccc(Cl)cc1 (stereo not given)	0%	-8%	15%	0%
COc1cc2c(cc1OC)CN(C1CCCN(Cc3cccc(C(C)=O)c3)C1)CC2 (stereo not given)	1%	x	2%	x
CC(C)N(Cc1ccccc1)C(=O)c1nc(-c2ccc(Cl)cc2)n2c1CCCCC2	1%	-6%	x	x
COc1cc(C=CC(=O)OCC=Cc2ccc3c(c2)OCO3)cc(OC)c1OC	7%	x	6%	x
Cc1ccc(C)c(N2CCN(C(=O)c3ccc4nc(-c5ccco5)c(-c5ccco5)nc4c3)CC2)c1	-8%	6.3µM*	-7%	4%
O=C(O)Cc1ccc(NC(=S)Nc2ccc(Br)cc2Cl)cc1	1%	22µM*	6%	0%
Cc1ccc(/C=C2\SC(=S)N(CC3CCCO3)C2=O)o1 (stereo not given)	u	4µM*	2%	-7%
